# The full ranking holds about 33,000 sequences; the median of “E-score (dimensionless, -0.5 to 0.5)” is about -0.058, and the highest 2% start at about 0.35. This excerpt belongs to a sample that is enriched for the highest values.
# Test system: MvaT
# Test: PBM 8-mer E-score (mean of HK and ME arrays) (E-score (dimensionless, -0.5 to 0.5)); higher = stronger relative binding preference
# Method in brief: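 Full-length P. aeruginosa MvaT carrying an N-terminal glutathione S-transferase tag was tested by protein binding microarray following a previously described protocol. Two universal double-stranded 60-mer arrays, ME and HK, were used, each with a constant 25-mer primer region and a variable 35-mer region covering all 8-mers. The rank-based E-score is the mean of the two arrays, parsed with a custom script. Its range runs from -0.5 to 0.5 for each 8-mer.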
row,Sequence,PBM 8-mer E-score
1,ATAACATC,0.302
2,CCTACTTA,0.251
3,GAACTTAA,0.263
4,CGTGAGAA,0.0476
5,GGAAATCA,-0.0787
6,CAAAAATA,0.287
7,CTGTTACA,0.111
8,ACGGACGA,-0.238
9,CTGTTATA,0.359
10,AATTTAGA,0.183
11,CACAACCG,-0.028
12,GTATACAA,0.319
13,CCGTGCCC,-0.184
14,ATTAAACA,0.391
15,TCATATAA,0.379
16,TAAAATAA,0.438
17,AGGGGAGA,-0.145
18,CCCCACTA,-0.172
19,TATTTAGA,0.308
20,ATATATGA,0.439
21,CAAACTTA,0.272
22,GATATGAA,0.156
23,CACTAATA,0.323
24,AAACTTAC,0.306
25,ATTTAACA,0.376

row,Sequence,PBM 8-mer E-score
1,GTAATACA,0.295
2,GGATTAAC,0.111
3,GGATACGA,0.0766
4,ATGTATTC,0.152
5,TATATACA,0.456
6,GTAATTGA,0.264
7,ATCTATAG,0.146
8,CCATAATA,0.287
9,GACTTCAA,0.0947
10,AACTTATT,0.398
11,GAAATGAA,0.17
12,CATCCTTA,0.0793
13,GAACTAAA,0.338
14,CTAATAGA,0.184
15,TAAGTTCA,0.353
16,AGGCCGAG,-0.0711
17,CGCTTGCC,-0.327
18,AAAAATCA,0.0153
19,AAATTGTT,0.351
20,AAATATTC,0.363
21,ACATATAA,0.446
22,ACTTATAT,0.424
23,GTAGTATA,0.319
24,ATAAAGAT,0.333
25,ATTCTTGA,0.0466

row,Sequence,PBM 8-mer E-score
1,AACAATTG,0.217
2,TAGGAGGA,-0.23
3,GGTCCGAA,-0.0643
4,AATATATG,0.446
5,CGAACAAC,0.0607
6,AAGTACTC,0.137
7,ATTTAATG,0.376
8,ACCGTAGA,-0.0538
9,ATCAGTGA,-0.0827
10,TCGTGACA,-0.206
11,TCCGTCAA,-0.111
12,GTAACTTA,0.37
13,AAGTTTTA,0.318
14,ATAATCTA,0.344
15,TAGTTAAA,0.273
16,AATAAGGT,0.224
17,CCCCGTGA,-0.306
18,CGGCTGCC,-0.286
19,GAGCAGGC,-0.379
20,CCACGGTC,-0.022
21,ATATATAG,0.468
22,AAATTTCT,0.148
23,GAGGAAAC,-0.144
24,GTAAATAA,0.366
25,ATATCGCA,0.208

row,Sequence,PBM 8-mer E-score
1,GGCACCCA,-0.148
2,ATAGTCAA,0.165
3,CTATTTAA,0.274
4,ACATACAT,0.275
5,AGTTAACG,0.204
6,ATACATAA,0.336
7,TCGATCCA,-0.213
8,CTTAAAAG,0.166
9,GAAAAAAA,0.0648
10,AGTTTAAT,0.379
11,ATTGAAAT,0.27
12,TAGGAAGA,0.048
13,CCTACGAG,-0.148
14,GACTTATA,0.312
15,AGTTAATC,0.169
16,CGAGATCA,-0.0866
17,AATAATAC,0.419
18,AATCTCGG,0.0949
19,AGCCAACA,0.0763
20,ATTAACTA,0.339
21,CCGGATAC,-0.146
22,CTTATTTA,0.391
23,ATTATAGA,0.331
24,GCCTAGCC,-0.187
25,ATATAAAA,0.431

row,Sequence,PBM 8-mer E-score
1,CAGCCCTG,-0.254
2,CATATATC,0.398
3,CTGAGCAA,-0.0891
4,GAGGTAGC,-0.211
5,CTGATAAC,0.136
6,AGTAGAGA,0.0385
7,CAGCGAGC,-0.199
8,ACATTTAA,0.388
9,CATGGAGC,-0.21
10,AAACAATG,0.201
11,CAATACAA,0.199
12,AACAAAAA,0.239
13,AACTAGTG,0.19
14,CTACATTA,0.241
15,CGTAATTA,0.31
16,ATAACTTA,0.429
17,ATGATCAC,-0.0926
18,ATAATACG,0.354
19,CTGTAATA,0.36
20,AATTAATA,0.449
21,AAATAACC,0.375
22,AGCTTGCG,-0.227
23,GATTCAGA,-0.0136
24,AGTGGTAG,0.00056
25,ACTATATA,0.452

row,Sequence,PBM 8-mer E-score
1,AAAGCTCC,-0.295
2,AGTCTAAC,0.049
3,CATATAAA,0.365
4,AAAAAGGT,-0.0123
5,ACCTACGA,-0.0935
6,ATCTGCAT,0.0581
7,AATTAACT,0.354
8,CTAATGTA,0.23
9,GAATCGCC,-0.206
10,AACCGACG,-0.000494
11,AAACAACA,0.214
12,ACGTATTA,0.356
13,AAACAAAG,0.192
14,GTAATTAA,0.343
15,CTTATTAC,0.367
16,ACACGACG,-0.192
17,AAAAGTTC,0.277
18,AATTATAG,0.37
19,CTCTAATA,0.364
20,GATTTAGA,0.0137
21,CAGCTTAG,-0.203
22,GCCACGCA,-0.169
23,CGTTAAAA,0.295
24,ATAAAATC,0.193
25,CGTTTTGC,0.0694

row,Sequence,PBM 8-mer E-score
1,ATACAATA,0.372
2,AAACAATT,0.346
3,AAAGCATA,0.0331
4,CAATATCC,0.127
5,AGTAAATG,0.175
6,CGAGTATA,0.195
7,GAAAATAA,0.349
8,GAGCCGAC,-0.262
9,GAACTTTA,0.346
10,AAATATAG,0.332
11,CCCTACCC,-0.224
12,TGAGTTAA,0.272
13,CCAATTCA,-0.0716
14,CGGCACAC,-0.0132
15,ACTAGTAG,0.0918
16,AATATTAG,0.394
17,ACTATTTA,0.345
18,ACTAGTTA,0.345
19,ACAAACCA,0.185
20,ATATAAGG,0.31
21,AATAACCT,0.228
22,GCAGTTCC,-0.18
23,GGTAATAA,0.335
24,ACGACCTC,-0.143
25,ATGTTATA,0.442

row,Sequence,PBM 8-mer E-score
1,CTCGGAAG,-0.0476
2,AGACTAGA,0.16
3,CCCGTGCG,-0.273
4,GAATAAGA,0.201
5,CGTAATCA,0.0215
6,CCGCGGCG,-0.0831
7,CTATGCAG,-0.146
8,TAAAGGAA,0.0516
9,CCTAATGA,-0.254
10,ATACTCGG,0.0138
11,ATTATAGG,0.304
12,TTAAGAAA,0.242
13,GTTGTACA,0.115
14,ATTGCAAT,0.27
15,CCCGGGCG,-0.302
16,CCTCGTGA,-0.253
17,GAGTAGAA,0.0154
18,AACATAAC,0.245
19,CTATATAG,0.388
20,AAAAATGT,0.0973
21,ATATGTAA,0.309
22,CACGCTCG,-0.168
23,CGTATTAG,0.0961
24,AGAATTAA,0.301
25,TGGCAACA,-0.122

row,Sequence,PBM 8-mer E-score
1,GCTCTCGA,-0.0844
2,GAATACTA,0.212
3,GATTATGA,0.0705
4,TGCTCACA,-0.0823
5,AGCTGAGC,-0.262
6,AGATGAGA,0.0308
7,ATAACTGC,0.286
8,AATATGAC,0.183
9,ACTGTTAT,0.306
10,ATATAACC,0.37
11,AAATTATA,0.45
12,CACTATTC,0.0563
13,GCTCGCAA,-0.107
14,ACACAACG,-0.0104
15,CCGGCGCA,-0.0431
16,ATTACCGA,0.0931
17,TCTATACA,0.136
18,AGGATAAT,0.353
19,CATACTAG,0.203
20,GTGTAACA,0.206
21,ACGATATA,0.328
22,ATATGTCG,0.22
23,AAGCCGCT,-0.232
24,TGGATACA,-0.00533
25,AAGTTGTC,0.168

row,Sequence,PBM 8-mer E-score
1,AATATTAT,0.445
2,ATAAAATA,0.427
3,AAGGAATG,0.0374
4,AATATCAT,0.294
5,ACCCAATC,-0.0955
6,ATGGAGTA,0.0119
7,ATTCGGTG,-0.00558
8,ATAACTGA,0.246
9,AAATAAGG,0.322
10,CCTATACA,0.116
11,TGATTAAA,0.27
12,CAATAAAC,0.254
13,TATATTGA,0.387
14,GATAATCA,0.176
15,TTAAAAAA,0.305
16,AAATACTG,0.244
17,ATATACTA,0.422
18,TGAATAAA,0.268
19,ACTCAGAT,0.101
20,ATCTAGCA,0.152
21,GTAGGGCA,-0.179
22,ATCACTCG,0.0455
23,CGAAATGC,-0.0574
24,CTCATTTA,0.172
25,ATAACTAG,0.27

row,Sequence,PBM 8-mer E-score
1,GAGTTCAA,0.174
2,TACATACA,0.301
3,CAAGTTAG,0.194
4,GCTAATCA,0.0157
5,ATCCGTTC,-0.0995
6,AGAAAGGC,-0.118
7,CGGGACAG,-0.151
8,AAATTGTC,0.22
9,CAAGCAGA,-0.0444
10,ATATTGTG,0.251
11,AGGTGACT,-0.173
12,ATAAGTCA,0.17
13,TACGCACA,0.0888
14,CTTATTTC,0.291
15,AGTGCTAT,0.172
16,TAGTTTAA,0.398
17,CAAAGATG,0.0517
18,CTAATTCA,0.228
19,TATTAAGA,0.366
20,GTTTAAAA,0.293
21,ATTATCTG,0.355
22,AAGAGTGA,0.00575
23,ACATAATG,0.302
24,AACAATAG,0.294
25,AGCCTATA,0.179

row,Sequence,PBM 8-mer E-score
1,CATAATCA,0.227
2,AAGAAATT,0.26
3,CACATTAG,0.162
4,GGACTTTA,-0.06
5,GGATTTTA,0.112
6,AAGATATA,0.419
7,ATTTATCA,0.301
8,ATAAAGTG,0.228
9,ATTAAACG,0.284
10,ACAACAAG,0.138
11,GATTATCA,0.193
12,CATTTACA,0.339
13,TACGAGGA,-0.05
14,ATGACATG,-0.0134
15,CAATTCTA,0.109
16,ACTTACAA,0.307
17,GAGGAATC,-0.0683
18,ATTGGATG,0.131
19,AAAACTTC,0.149
20,ATAAATAC,0.362
21,GGTTTAAA,0.31
22,CAGTTCAC,-0.0234
23,AGTTAAAC,0.242
24,CACCTAAG,-0.143
25,CTGGCAAC,0.0118

row,Sequence,PBM 8-mer E-score
1,ATTATTCA,0.328
2,GTTTATAA,0.383
3,AGTTAACC,0.142
4,GAATGGCA,-0.00364
5,CGCCTAAG,-0.113
6,CCTCATAA,-0.0267
7,AATAATTG,0.372
8,TGCATCCA,-0.0802
9,ATTAAGAA,0.282
10,CGTATAAG,0.147
11,AGGACGGA,-0.0832
12,AGATAATG,0.295
13,ATATATAC,0.464
14,GTACATAA,0.297
15,ATTGTTAA,0.393
16,ACATAATA,0.401
17,GGCCCACC,-0.28
18,AGATATTC,0.209
19,CGTATTAA,0.35
20,CCTAATTC,0.0847
21,AAGATCGC,-0.0523
22,AGTTCTGA,0.144
23,CATAGTTA,0.178
24,CAGAGCCC,-0.374
25,ACTTAATG,0.287

row,Sequence,PBM 8-mer E-score
1,ATGTGTTA,0.258
2,AATAATTC,0.344
3,GACTTTAA,0.262
4,ATTTAAGC,0.309
5,AGTAAATC,0.0898
6,TAATACCA,0.336
7,ATTAAAAC,0.301
8,CCTCACCC,-0.165
9,TAGTATAA,0.384
10,GATAGTTA,0.311
11,GATATTGA,0.228
12,GAGTTAAC,0.254
13,GAGGAAGA,-0.133
14,ACTTTAAA,0.404
15,AAGCTCTA,-0.217
16,CATAAATG,0.112
17,AGATCTCG,-0.173
18,GATCTGAC,-0.0641
19,AAGTATAC,0.338

# From the supplement of paper PMC4466236
